Test results: PubChem BioAssay AID1159580 (chemical genetic matrix, 2015)
Hit rate of the full screen: of about 5,500 compounds, about 2,000 (36%) were called active. Inconclusive results (about 18%) are left out. Rule as the data show it: active = normalized growth mostly below about 0.91 (no sharp cut-off); inconclusive = no clear call, values can overlap the other calls; inactive = mostly above about 0.92. The list shows a part of the results.

Assay: chemical genetic growth profiling, strain panel (AID 1159580);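 also: tested at 20 µM; growth read once vehicle control cultures reached saturation at 30 °C; 1 = growth at the plate median or of vehicle wells; lower values mean less growth of the strain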
Details: S. cerevisiae deletion strains, growth OD
[1] = locus YAL013W, strain DEP1, active compounds read low
[2] = locus YDR150W, strain NUM1, active compounds read low
[3] = locus YJR075W, strain HOC1, active compounds read low
[4] = locus YMR263W, strain SAP30, active compounds read low
[5] = locus YNL153C, strain GIM3, active compounds read low
[6] = locus YCL061C, strain MRC1, active compounds read low
[7] = locus YHR030C, strain SLT2, active compounds read low
[8] = locus YHR079C, strain IRE1, active compounds read low
[9] = locus YJL095W, strain BCK1, active compounds read low
[10] = locus YJR066W, strain TOR1, active compounds read low
[11] = locus YLR113W, strain HOG1, active compounds read low
[12] = locus YNL183C, strain NPR1, active compounds read low
[13] = locus YOR231W, strain MKK1, active compounds read low
[14] = locus YPL256C, strain CLN2, active compounds read low

Measured: normalized growth

CN1C2CCC1CC(NC(=O)c1nn(C)c3ccccc13)C2 (stereo not given)
inactive: [1] 1.02 | locus YAL040C, strain CLN3, active compounds read low 1.01 | locus YCL061C, strain MRC1 (second series), active compounds read low 1.01 | [2] 1 | locus YDR363W, strain ESC2, active compounds read low 1 | locus YER002W, strain NOP16, active compounds read low 0.992 | [3] 1.01 | [4] 0.999 | locus YNL128W, strain TEP1, active compounds read low 0.987 | [5] 0.999 | locus YNL175C, strain NOP13, active compounds read low 1.01 | locus YNL197C, strain WHI3, active compounds read low 1.01 | locus YNL224C, strain SQS1, active compounds read low 1 | locus YOR083W, strain WHI5 (second series), active compounds read low 1.02

COc1ccc(NC(=O)C(C)c2ccc(CC(C)C)cc2)cc1 (stereo not given)
inactive: [1] 0.976 | locus YDL101C, strain DUN1, active compounds read low 0.956 | locus YDL134C, strain PPH21, active compounds read low 0.965 | [2] 0.91 | locus YEL061C, strain CIN8, active compounds read low 0.943 | [7] 0.916 | locus YLR058C, strain SHM2 (second series), active compounds read low 0.974 | locus YLR085C, strain ARP6, active compounds read low 0.878 | locus YML094W, strain GIM5, active compounds read low 0.903 | [4] 0.963 | locus YMR307W, strain GAS1, active compounds read low 0.774 | [5] 0.932 | locus YNL298W, strain CLA4 (second series), active compounds read low 0.937 | locus YNL322C, strain KRE1, active compounds read low 0.967 | locus YPL055C, strain LGE1, active compounds read low 0.838 | locus YPR135W, strain CTF4, active compounds read low 0.855
active: locus YBR229C, strain ROT2, active compounds read low 0.897 | [6] 0.848 | locus YGR078C, strain PAC10, active compounds read low 0.886 | locus YHR087W, strain rtc3, active compounds read low 0.824 | locus YJR043C, strain POL32, active compounds read low 0.907 | [3] 0.804 | locus YKL190W, strain CNB1, active compounds read low 0.914 | locus YLR039C, strain RIC1, active compounds read low 0.527 | locus YLR262C, strain YPT6, active compounds read low 0.46 | locus YMR219W, strain ESC1, active compounds read low 0.94 | locus YNR030W, strain Alg12, active compounds read low 0.872 | locus YPL241C, strain CIN2, active compounds read low 0.858

CN1[C@@H]2CC[C@@H]1CC(O)C2 (stereo not given in full)
inactive: [7] 1.03 | [8] 1.04 | [9] 1.05 | [10] 0.983 | [11] 0.98 | [12] 0.986 | [13] 1.01 | [14] 1.06

CCN1C[C@]2(OC(=O)c3ccccc3NC(C)=O)CCC(OC)[C@]34C1[C@H](CC23)[C@@]1(O)CC(OC)[C@H]2CC4C1(O)[C@H]2OC (stereo not given in full)
inactive: locus YAL021C, strain ccr4, active compounds read low 0.966 | locus YAL026C, strain drs2, active compounds read low 0.981 | locus YAL030W, strain snc1, active compounds read low 0.977 | locus YBL061C, strain skt5, active compounds read low 0.971 | locus YBR009C, strain hhf1, active compounds read low 0.985 | locus YBR023C, strain chs3, active compounds read low 0.977 | locus YBR171W, strain sec66, active compounds read low 0.96 | locus YBR231C, strain swc5, active compounds read low 0.972 | locus YBR279W, strain paf1, active compounds read low 0.979 | locus YCL011C, strain gbp2, active compounds read low 0.947 | locus YCL016C, strain dcc1, active compounds read low 0.971 | [6] 1 | locus YCL069W, strain vba3, active compounds read low 0.955 | locus YCR088W, strain abp1, active compounds read low 0.946 | locus YDL005C, strain med2, active compounds read low 0.948 | locus YDL040C, strain nat1, active compounds read low 0.969 | locus YDR001C, strain nth1, active compounds read low 0.977 | locus YDR069C, strain doa4, active compounds read low 0.953 | locus YDR137W, strain rgp1, active compounds read low 1.02 | locus YDR159W, strain sac3, active compounds read low 0.979 | locus YDR195W, strain ref2 0.963 | locus YDR297W, strain sur2, active compounds read low 0.967 | locus YDR334W, strain swr1, active compounds read low 0.974 | locus YDR335W, strain msn5, active compounds read low 0.958 | locus YDR392W, strain spt3, active compounds read low 0.921 | locus YEL003W, strain gim4, active compounds read low 0.98 | locus YEL037C, strain rad23, active compounds read low 0.958 | locus YEL061C, strain CIN8 (second series), active compounds read low 0.963 | locus YER015W, strain faa2, active compounds read low 0.974 | locus YER016W, strain bim1, active compounds read low 0.979 | locus YER111C, strain swi4, active compounds read low 0.986 | locus YER155C, strain BEM2 (second series), active compounds read low 0.974 | locus YFR010W, strain ubp6, active compounds read low 0.975 | locus YGL167C, strain pmr1, active compounds read low 0.974 | locus YGL173C, strain kem1, active compounds read low 0.972 | locus YGL227W, strain vid30, active compounds read low 0.956 | locus YGL240W, strain doc1, active compounds read low 0.973 | locus YGL253W, strain hxk2, active compounds read low 0.963 | locus YHR013C, strain ard1, active compounds read low 0.969 | locus YHR027C, strain rpn1, active compounds read low 0.992 | [7] 0.976 | [8] 0.98 | locus YHR142W, strain chs7, active compounds read low 0.95 | locus YJL092W, strain hpr5, active compounds read low 0.953 | locus YJL095W, strain BCK1 (second series), active compounds read low 0.974 | [9] 0.97 | locus YJL115W, strain asf1, active compounds read low 0.973 | locus YJL129C, strain trk1, active compounds read low 0.961 | locus YJL154C, strain vps35, active compounds read low 0.952 | locus YJL164C, strain tpk1, active compounds read low 0.983 | locus YJL166W, strain qcr8, active compounds read low 0.979 | locus YJL187C, strain SWE1, active compounds read low 0.987 | [10] 0.975 | locus YKL160W, strain elf1, active compounds read low 0.979 | locus YKR026C, strain gcn3, active compounds read low 0.975 | locus YKR091W, strain srl3, active compounds read low 0.979 | locus YLL001W, strain dnm1, active compounds read low 0.993 | locus YLL026W, active compounds read low 0.984 | locus YLL041C, strain sdh2, active compounds read low 0.978 | locus YLR027C, strain aat2, active compounds read low 0.967 | [11] 0.969 | locus YLR221C, strain rsa3, active compounds read low 0.976 | locus YLR258W, strain gsy2, active compounds read low 0.974 | locus YLR262C, strain YPT6 (second series), active compounds read low 1.04 | locus YLR320W, strain mms22, active compounds read low 0.983 | locus YLR342W, strain FKS1, active compounds read low 0.961 | locus YLR357W, strain rsc2, active compounds read low 0.945 | locus YLR370C, strain arc18, active compounds read low 0.973 | locus YLR384C, strain iki3, active compounds read low 0.959 | locus YML120C, strain ndi1, active compounds read low 0.974 | locus YMR058W, strain fet3, active compounds read low 0.989 | locus YMR125W, strain sto1, active compounds read low 0.953 | locus YMR129W, active compounds read low 0.98 | locus YMR205C, strain PFK2, active compounds read low 0.993 | locus YMR231W, strain pep5, active compounds read low 0.953 | locus YNL071W, strain lat1, active compounds read low 0.956 | [12] 0.905 | locus YNL209W, strain ssb2, active compounds read low 0.974 | locus YNL248C, strain rpa49, active compounds read low 0.98 | locus YNL322C, strain KRE1 (second series), active compounds read low 0.972 | locus YNR049C, strain mso1, active compounds read low 0.979 | locus YOR001W, strain rrp6, active compounds read low 0.961 | locus YOR070C, strain gyp1, active compounds read low 0.964 | locus YOR080W, strain dia2, active compounds read low 0.97 | locus YOR083W, strain WHI5, active compounds read low 0.973 | locus YOR106W, strain vam3, active compounds read low 0.959 | [13] 0.978 | locus YOR265W, strain rbl2, active compounds read low 0.982 | locus YOR270C, strain vph1, active compounds read low 0.975 | locus YOR290C, strain snf2, active compounds read low 0.986 | locus YPL051W, strain arl3, active compounds read low 0.979 | locus YPL078C, strain atp4, active compounds read low 0.971 | locus YPL106C, strain sse1, active compounds read low 0.923 | locus YPL240C, strain hsp82, active compounds read low 0.963 | [14] 0.956
